Measured values from the supplement of paper PMC6411743.
± gives the standard deviation of the averaged measurements. Targets with the largest changes are over-represented here; the source holds about 6,200 in all.

Compound: Nc1ncnc2c1ncn2[C@@H]1O[C@H](COP(=O)(O)OP(=O)(O)NP(=O)(O)O)[C@@H](O)[C@H]1O [adenylyl imidodiphosphate]
Assay: NP40-soluble protein abundance relative to vehicle (solubility fold change) (ratio); higher = more soluble protein in presence of AMP-PNP
Procedure, shortened: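 Crude Jurkat lysate, prepared by Dounce homogenisation, was exposed to eight concentrations from 0.1 to 10 mM for 10 min at room temperature and then 3 min at 37 °C. Solubilisation used 0.8% NP40 with benzonase for 60 min at 4 °C, followed by ultracentrifugation and TMT labelling of the supernatant for LC-MS/MS. After vsn normalisation of intensities, each value is the fold change against the detergent-processed vehicle within each replicate, across three independent experiments.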

Chain of UniProt O75264 (O75264 whole entry, one chain of several): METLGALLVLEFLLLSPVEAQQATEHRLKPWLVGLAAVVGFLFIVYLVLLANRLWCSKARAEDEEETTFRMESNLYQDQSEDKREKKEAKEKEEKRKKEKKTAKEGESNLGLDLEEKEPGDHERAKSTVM
Chain of UniProt P61769 (P61769 whole entry, one chain of several): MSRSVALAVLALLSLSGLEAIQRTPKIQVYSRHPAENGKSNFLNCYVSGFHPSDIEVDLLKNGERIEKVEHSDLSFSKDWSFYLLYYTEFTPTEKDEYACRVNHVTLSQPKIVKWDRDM
Chain of UniProt Q9BVL2 (Q9BVL2 whole entry, one chain of several): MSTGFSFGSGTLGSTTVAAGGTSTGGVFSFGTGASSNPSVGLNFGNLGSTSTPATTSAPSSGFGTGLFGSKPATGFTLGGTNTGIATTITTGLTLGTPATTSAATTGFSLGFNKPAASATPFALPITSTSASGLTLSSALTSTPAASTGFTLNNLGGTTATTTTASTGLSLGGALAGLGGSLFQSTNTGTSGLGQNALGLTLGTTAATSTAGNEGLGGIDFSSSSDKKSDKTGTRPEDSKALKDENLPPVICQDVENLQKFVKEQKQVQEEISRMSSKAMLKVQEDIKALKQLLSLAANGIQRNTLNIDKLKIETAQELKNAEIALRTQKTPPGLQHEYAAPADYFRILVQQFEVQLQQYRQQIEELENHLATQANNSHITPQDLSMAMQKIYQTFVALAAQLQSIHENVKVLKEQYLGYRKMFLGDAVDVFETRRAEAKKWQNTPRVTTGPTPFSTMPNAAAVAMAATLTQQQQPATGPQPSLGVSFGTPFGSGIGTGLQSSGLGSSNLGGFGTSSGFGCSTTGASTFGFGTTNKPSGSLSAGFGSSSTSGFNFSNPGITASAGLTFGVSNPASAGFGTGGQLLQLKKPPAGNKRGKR
Chain of UniProt Q9NQV6 (Q9NQV6 whole entry, one chain of several): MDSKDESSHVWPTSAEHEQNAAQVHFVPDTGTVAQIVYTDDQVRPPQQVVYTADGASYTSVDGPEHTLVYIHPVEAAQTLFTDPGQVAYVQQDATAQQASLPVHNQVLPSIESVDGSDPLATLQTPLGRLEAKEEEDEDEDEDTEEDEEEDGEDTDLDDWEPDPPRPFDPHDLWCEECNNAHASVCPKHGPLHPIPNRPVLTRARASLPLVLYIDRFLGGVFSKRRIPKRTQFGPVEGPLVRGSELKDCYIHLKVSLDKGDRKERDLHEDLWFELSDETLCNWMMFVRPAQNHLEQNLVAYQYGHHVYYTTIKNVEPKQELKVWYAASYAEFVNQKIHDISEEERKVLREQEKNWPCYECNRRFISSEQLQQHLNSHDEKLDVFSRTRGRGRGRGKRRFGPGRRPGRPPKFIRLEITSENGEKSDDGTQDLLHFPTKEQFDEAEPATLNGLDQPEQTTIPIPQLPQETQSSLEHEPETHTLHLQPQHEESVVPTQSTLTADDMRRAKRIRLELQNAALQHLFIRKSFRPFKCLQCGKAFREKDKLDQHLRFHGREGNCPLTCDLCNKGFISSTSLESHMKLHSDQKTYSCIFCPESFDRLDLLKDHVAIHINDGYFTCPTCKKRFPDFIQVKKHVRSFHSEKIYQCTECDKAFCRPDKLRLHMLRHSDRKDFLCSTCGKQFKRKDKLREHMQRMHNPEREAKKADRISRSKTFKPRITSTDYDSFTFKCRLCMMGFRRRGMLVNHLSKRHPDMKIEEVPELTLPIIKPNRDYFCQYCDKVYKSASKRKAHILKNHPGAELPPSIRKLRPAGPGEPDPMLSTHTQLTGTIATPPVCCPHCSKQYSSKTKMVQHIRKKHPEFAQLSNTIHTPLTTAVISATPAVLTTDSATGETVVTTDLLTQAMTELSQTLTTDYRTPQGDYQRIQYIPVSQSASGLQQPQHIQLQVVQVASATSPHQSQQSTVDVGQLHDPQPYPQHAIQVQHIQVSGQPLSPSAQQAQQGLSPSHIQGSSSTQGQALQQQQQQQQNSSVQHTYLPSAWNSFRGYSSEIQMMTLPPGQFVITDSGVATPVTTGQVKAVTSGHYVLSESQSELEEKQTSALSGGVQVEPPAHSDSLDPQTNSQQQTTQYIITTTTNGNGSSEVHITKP
Chain of UniProt P35236 (P35236 whole entry, one chain of several): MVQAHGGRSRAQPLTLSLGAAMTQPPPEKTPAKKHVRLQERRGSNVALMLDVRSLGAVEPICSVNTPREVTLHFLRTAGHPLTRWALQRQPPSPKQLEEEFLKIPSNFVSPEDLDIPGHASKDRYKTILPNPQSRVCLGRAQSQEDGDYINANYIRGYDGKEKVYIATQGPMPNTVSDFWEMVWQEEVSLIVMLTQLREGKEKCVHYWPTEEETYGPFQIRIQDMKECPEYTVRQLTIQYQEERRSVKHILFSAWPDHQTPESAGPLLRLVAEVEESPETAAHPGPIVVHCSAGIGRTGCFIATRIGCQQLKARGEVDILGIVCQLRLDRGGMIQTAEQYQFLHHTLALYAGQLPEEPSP
Chain of UniProt Q9BY11 (Q9BY11 whole entry, one chain of several): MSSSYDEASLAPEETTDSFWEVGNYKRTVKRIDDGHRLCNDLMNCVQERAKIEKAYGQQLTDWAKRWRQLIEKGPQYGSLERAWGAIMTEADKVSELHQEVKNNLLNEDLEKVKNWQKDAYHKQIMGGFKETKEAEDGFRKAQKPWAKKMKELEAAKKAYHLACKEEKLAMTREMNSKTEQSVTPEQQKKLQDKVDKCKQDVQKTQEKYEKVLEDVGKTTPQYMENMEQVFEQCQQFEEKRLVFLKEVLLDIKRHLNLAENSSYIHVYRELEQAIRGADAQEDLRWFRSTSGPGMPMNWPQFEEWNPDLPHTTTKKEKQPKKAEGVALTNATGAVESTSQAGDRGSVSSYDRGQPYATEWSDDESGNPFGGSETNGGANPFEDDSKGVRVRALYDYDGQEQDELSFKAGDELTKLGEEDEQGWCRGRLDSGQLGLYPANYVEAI
Chain of UniProt O43819 (O43819 whole entry): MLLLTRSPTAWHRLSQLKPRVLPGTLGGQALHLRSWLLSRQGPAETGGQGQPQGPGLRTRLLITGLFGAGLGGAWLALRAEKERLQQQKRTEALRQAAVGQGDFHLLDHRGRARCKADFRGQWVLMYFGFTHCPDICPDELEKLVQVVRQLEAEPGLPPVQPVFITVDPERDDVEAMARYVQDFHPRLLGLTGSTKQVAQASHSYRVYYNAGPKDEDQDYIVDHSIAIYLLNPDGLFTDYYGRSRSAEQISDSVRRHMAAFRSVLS
Chain of UniProt O14735 (O14735 whole entry): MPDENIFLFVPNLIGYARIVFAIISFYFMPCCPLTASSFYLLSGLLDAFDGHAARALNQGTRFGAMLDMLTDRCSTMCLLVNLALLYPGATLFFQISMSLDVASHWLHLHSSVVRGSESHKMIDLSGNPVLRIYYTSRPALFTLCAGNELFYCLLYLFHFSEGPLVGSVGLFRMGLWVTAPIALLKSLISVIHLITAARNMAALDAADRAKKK
Chain of UniProt O75155 (O75155 whole entry): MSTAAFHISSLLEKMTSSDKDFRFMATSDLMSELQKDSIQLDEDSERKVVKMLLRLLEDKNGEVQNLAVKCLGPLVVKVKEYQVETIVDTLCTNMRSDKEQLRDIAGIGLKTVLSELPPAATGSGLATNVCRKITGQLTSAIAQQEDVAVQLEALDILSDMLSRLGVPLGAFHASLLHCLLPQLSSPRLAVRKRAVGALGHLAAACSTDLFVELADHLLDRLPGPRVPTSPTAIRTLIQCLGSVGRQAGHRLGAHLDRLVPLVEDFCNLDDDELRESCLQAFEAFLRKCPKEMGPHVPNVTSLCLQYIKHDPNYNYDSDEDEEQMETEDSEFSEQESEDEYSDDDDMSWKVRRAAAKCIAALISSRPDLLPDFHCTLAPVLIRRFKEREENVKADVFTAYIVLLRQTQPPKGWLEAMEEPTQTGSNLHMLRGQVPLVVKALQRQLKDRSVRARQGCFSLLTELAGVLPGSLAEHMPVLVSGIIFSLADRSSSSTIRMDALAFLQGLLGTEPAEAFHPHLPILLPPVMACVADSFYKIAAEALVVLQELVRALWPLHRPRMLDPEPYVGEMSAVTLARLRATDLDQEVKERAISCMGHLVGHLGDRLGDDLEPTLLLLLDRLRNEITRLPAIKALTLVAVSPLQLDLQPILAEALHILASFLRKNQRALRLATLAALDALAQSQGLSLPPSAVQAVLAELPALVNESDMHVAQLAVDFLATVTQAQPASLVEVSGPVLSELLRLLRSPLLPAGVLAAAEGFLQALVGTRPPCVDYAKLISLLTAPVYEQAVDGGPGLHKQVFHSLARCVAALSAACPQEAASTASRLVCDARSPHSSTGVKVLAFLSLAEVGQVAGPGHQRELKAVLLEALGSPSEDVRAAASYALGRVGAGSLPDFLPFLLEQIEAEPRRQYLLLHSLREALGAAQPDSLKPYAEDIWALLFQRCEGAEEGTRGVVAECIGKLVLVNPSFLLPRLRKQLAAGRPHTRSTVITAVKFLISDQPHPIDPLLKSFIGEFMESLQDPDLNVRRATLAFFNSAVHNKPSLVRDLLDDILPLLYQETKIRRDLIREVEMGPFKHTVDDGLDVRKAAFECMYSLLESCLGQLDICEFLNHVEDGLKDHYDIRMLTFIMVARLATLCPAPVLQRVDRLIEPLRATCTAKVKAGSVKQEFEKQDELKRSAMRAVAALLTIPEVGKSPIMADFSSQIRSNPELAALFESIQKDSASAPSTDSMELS
Chain of UniProt O15541 (O15541 whole entry): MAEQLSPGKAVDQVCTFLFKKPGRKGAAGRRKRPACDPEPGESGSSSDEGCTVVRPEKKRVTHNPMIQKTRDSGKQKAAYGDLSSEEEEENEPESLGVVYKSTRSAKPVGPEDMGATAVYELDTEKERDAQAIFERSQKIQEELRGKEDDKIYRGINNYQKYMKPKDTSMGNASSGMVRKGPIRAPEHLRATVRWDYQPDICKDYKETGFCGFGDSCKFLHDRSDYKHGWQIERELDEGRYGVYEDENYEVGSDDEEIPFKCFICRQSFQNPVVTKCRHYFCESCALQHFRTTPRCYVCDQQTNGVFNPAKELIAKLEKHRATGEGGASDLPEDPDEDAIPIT

Target	NP40-soluble protein abundance (concentration: 1mM)	NP40-soluble protein abundance (concentration: 2mM)	NP40-soluble protein abundance (concentration: 4mM)	NP40-soluble protein abundance (concentration: 6mM)	NP40-soluble protein abundance (concentration: 8mM)	NP40-soluble protein abundance (concentration: 10mM)
H7BXF5|Q9H0E3-3 (UniProt Q9H0E3)	1.05 ± 0.041	1.09 ± 0.035	1.02 ± 0.03	1.03 ± 0.039	0.993 ± 0.016	1.05 ± 0.057
SCO2 (UniProt O43819)	0.972 ± 0.0067	0.949 ± 0.054	0.991 ± 0.04	0.95 ± 0.027	0.936 ± 0.015	0.934 ± 0.045
CAND2 (UniProt O75155)	0.973 ± 0.018	0.942 ± 0.027	0.986 ± 0.045	1 ± 0.066	1.01 ± 0.031	1.02 ± 0.023
CDIPT (UniProt O14735)	0.928 ± 0.062	0.896 ± 0.042	1 ± 0.019	1.01 ± 0.088	1.03 ± 0.073	0.974 ± 0.039
C9JIF9|P13798 (UniProt P13798)	0.953 ± 0.027	0.88 ± 0.061	0.915 ± 0.0095	0.903 ± 0.014	0.909 ± 0.022	0.871 ± 0.04
F6U236|Q9BY11 (UniProt Q9BY11)	0.978 ± 0.036	1.03 ± 0.057	0.968 ± 0.018	1 ± 0.063	0.978 ± 0.069	0.989 ± 0.054
H0YLF3|P61769 (UniProt P61769)	0.99 ± 0.055	0.977 ± 0.084	0.923 ± 0.1	0.879 ± 0.15	0.971 ± 0.035	0.917 ± 0.076
K7EKM7 (UniProt O75264)	1 ± 0.035	0.988 ± 0.015	1 ± 0.038	0.971 ± 0.032	0.9753 ± 0.0085	1.01 ± 0.014
A0A0G2JNU3|A6H8Y1|A6H8Y1-6|A6H8Y1-7 (UniProt A6H8Y1)	1.05 ± 0.041	1.087 ± 0.0063	1.12 ± 0.056	1.17 ± 0.067	1.12 ± 0.07	1.22 ± 0.046
H7BYF2|Q5JRG1|Q9BVL2|Q9BVL2-2|Q9BVL2-3 (UniProt Q9BVL2)	1.031 ± 0.0089	1.1 ± 0.095	1.04 ± 0.053	1.03 ± 0.033	1.04 ± 0.026	1.11 ± 0.06
H7C5I3|J3KR55|P35236|P35236-2|P35236-3 (UniProt P35236)	0.978 ± 0.0098	1.01 ± 0.021	0.994 ± 0.037	0.978 ± 0.011	0.959 ± 0.018	0.982 ± 0.033
H7C1I0|Q96K37|Q96K37-2 (UniProt Q96K37)	1.02 ± 0.041	1.03 ± 0.017	1.02 ± 0.022	1.02 ± 0.039	1.05 ± 0.054	1.07 ± 0.056
MYO1G (UniProt B0I1T2)	1.14 ± 0.074	1.12 ± 0.11	1.27 ± 0.22	1.34 ± 0.3	1.44 ± 0.43	1.47 ± 0.46
RNF113A (UniProt O15541)	1.02 ± 0.038	1.04 ± 0.089	0.999 ± 0.029	0.979 ± 0.017	0.935 ± 0.012	0.973 ± 0.035
E9PLV1|Q9NQV6|Q9NQV6-1|Q9NQV6-2|Q9NQV6-4|Q9NQV6-5|Q9NQV6-6|Q9NQV6-7|E9PRS0 (UniProt Q9NQV6)	1 ± 0.012	0.963 ± 0.055	0.9952 ± 0.0059	0.989 ± 0.021	1 ± 0.034	0.98 ± 0.023
